Data on 21 compounds can be found in PubChem BioAssay.

“And” between values parts separate entries of the source, which are not always exact repeats. Identical values can stand only once. Inconclusive results are not listed. The source made the active and inactive calls. Unless noted, no rule for the calls is given here.

A short description of assay [1]: sensitizers of A549 cells to miR-34 induction, primary screen, imaging, A549 dox-inducible miR-34, nuclei and caspase counts (AID 1347080;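 active = compounds whose cell count with miR-34 switched on is under 0.7 times the count with it off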). The following applies: A549 miR-34 inducible, Hoechst nuclei count, 48 h.
Assay [2] concerns the target ATP-dependent translocase ABCB1 (Homo sapiens) (UniProt P08183). In words: MDR1 (ABCB1) efflux transporter inhibition, cell-based (AID 377; in the data active = fluorescence slope change above about 50%). The following applies: MDR1-expressing cells, fluorescent substrate accumulation slope; stronger effect = higher value; concentration not given here.
Assay [3] can be described thus: liver-stage malaria parasite growth inhibition, primary screen, cell-based, HepG2, luciferase luminescence, HepG2 viability (AID 624349; in the data active = parasite load remaining mostly below about 12%, no sharp cut-off; inactive = mostly above about 10%;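 also: 100% = mean of DMSO negative control wells on the same plate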). The following applies: P. berghei liver stage in HepG2, luciferase luminescence, concentration not given here; parasite load remaining: stronger effect = lower value; viability: measured here: HepG2 viability without parasites.
The nature of assay [4]: survival rescue of mitochondrial mutant cells in low glucose, primary screen, MELAS cybrids, Rieske KO mouse fibroblasts, CellTiter-Glo (AID 1508586;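 active = mean z-score across replicates of 1.96 or higher in either the MELAS or the Rieske mutant cell line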;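 also: z relative to plate mean and SD of compound and empty wells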). On the technique in general: Cellular ATP, detected with luciferase, serves as a proxy for viable cell number.
The nature of assay [5]: viability rescue of complex I mutant cybrids, primary screen, cell-based, galactose medium, ATP luminescence (AID 1645843;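 active = z-score of at least 1.8 in each of two replicates, scored against plate mean and spread of sample wells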;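 also: positive z means more ATP and so rescue of galactose-driven cybrid death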). The following applies: complex I mutant cybrid cells, 72 h, stronger effect = higher value.
The nature of assay [6]: inhibitors of Cryptococcus chitosan production, flow cytometry, Cibacron Brilliant Red staining (AID 1347148).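 Also: compound exposure lasted three days at 37 degrees C.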 As to conditions: Cryptococcus neoformans chitosan, stronger effect = lower value; at 10 µM unless noted. (In general: Flow cytometry measures light scatter and fluorescence of single cells or particles in a stream.)
Assay [7] in a line: circadian clock period modulators, cell-based, LOPAC library, luminescence reporter (AID 2774).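 Also: values are relative to mean of DMSO wells on each plate.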 As to conditions: circadian reporter cells, at 7 µM, actives lie on both sides.
For assay [8], the system named is Hepatitis C virus NS3 helicase. In words: HCV NS3 helicase inhibitors, primary screen, biochemical, fluorescence polarization, LOPAC1280 library (AID 687035; in the data active = inhibition above about 37%). As to conditions: Purified HCV NS3 helicase, Cy5-dT15 ssDNA binding fluorescence polarization; stronger effect = higher value; concentration not given here.
The nature of assay [9]: Cy5 fluorescence quenching or enhancement artefacts, artefact control for HCV NS3 helicase inhibitor project, biochemical, LOPAC1280 (AID 687037). The following applies: Cy5-DNA-NS3h complex fluorescence interference counterscreen. (In general: A counterscreen serves to expose hits that act by an unwanted route or on another target.)
Assay [10] is described as follows: phospholipid biosynthesis inhibitors in animal cells, primary screen, cell-based, LOPAC library, screen 4 (AID 1347384). As to conditions: phospholipid biosynthesis inhibition screen, at 10 µM.
The nature of assay [11]: hESC survival regulators, cell-based (AID 493140).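 Also: cells exposed to compounds for four days before counting.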 The following applies: human embryonic stem cell survival screen; stronger effect = higher value.
[12] abbreviates: measured here: relative caspase fold change +Dox/-Dox.
The mark [13] stands for this setting: measured here: total cells with miR-34 induction, stronger effect = lower value.
The mark [14] stands for this setting: measured here: total cells without miR-34 induction.
Setting [15] is: stronger effect = lower value, cell number ratio, induced over uninduced.
The mark [16] stands for this setting: MELAS cybrid survival, CellTiter-Glo 48 h, stronger effect = higher value.
Setting [17] is: Rieske KO mouse fibroblast survival, CellTiter-Glo 72 h.

Chain of ATP-dependent translocase ABCB1 (Homo sapiens) (P08183 whole entry, looked up): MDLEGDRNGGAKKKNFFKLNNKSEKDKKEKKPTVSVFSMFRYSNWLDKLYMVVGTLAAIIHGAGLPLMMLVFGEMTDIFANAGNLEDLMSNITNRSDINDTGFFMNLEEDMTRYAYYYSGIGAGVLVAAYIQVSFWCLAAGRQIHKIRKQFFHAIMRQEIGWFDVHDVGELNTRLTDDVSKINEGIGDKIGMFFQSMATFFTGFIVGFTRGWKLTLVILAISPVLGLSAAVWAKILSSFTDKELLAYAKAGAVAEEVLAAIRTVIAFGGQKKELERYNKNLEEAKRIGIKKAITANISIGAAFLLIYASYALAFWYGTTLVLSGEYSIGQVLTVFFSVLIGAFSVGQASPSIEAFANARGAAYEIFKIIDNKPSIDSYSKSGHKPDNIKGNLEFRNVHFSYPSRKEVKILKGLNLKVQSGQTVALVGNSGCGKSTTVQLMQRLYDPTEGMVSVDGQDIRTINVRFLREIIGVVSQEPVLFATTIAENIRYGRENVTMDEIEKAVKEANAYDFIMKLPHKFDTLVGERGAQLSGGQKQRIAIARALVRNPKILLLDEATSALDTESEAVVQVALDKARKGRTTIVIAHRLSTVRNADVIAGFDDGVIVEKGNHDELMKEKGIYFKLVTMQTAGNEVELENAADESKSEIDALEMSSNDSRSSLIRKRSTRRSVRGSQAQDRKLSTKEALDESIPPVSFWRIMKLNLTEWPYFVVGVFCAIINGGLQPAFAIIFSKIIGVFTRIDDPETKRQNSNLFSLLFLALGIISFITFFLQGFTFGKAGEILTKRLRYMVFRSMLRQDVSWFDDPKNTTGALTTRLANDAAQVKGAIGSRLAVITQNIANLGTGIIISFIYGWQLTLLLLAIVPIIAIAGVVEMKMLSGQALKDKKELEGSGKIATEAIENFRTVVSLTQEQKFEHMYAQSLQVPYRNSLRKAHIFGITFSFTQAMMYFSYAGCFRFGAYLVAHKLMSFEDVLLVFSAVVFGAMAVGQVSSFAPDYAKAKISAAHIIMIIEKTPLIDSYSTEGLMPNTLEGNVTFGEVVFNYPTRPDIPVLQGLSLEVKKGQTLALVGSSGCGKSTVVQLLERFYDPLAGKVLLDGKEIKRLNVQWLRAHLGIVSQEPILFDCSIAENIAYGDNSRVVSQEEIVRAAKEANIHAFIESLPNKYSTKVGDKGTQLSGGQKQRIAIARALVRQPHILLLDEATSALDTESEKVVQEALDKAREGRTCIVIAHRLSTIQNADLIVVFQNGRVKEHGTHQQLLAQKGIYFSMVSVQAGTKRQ

Consider `O[C@H]1[C@H]2[C@H](O)CCCN2C[C@H]1O`, for which the fold change is 0.852 (inactive) in [1] (stronger effect = lower value) and 1.17 in [1] (setting [12]). The cell count is 5340 in assay [1] (setting [13]) and 6260 in assay [1] (setting [14]).
As for `N[C@H]1C[C@@H]1c1ccccc1`, the fluorescence slope change in assay [2] was 55% (active). Further, the parasite load remaining in assay [3] is 52% (inactive) and 79.2% (inactive). In addition, the viability – broadly, a read-out of living cells in per cent, often relative to untreated cells – in assay [3] was 46.6% and 238%. The fold change in assay [1] (stronger effect = lower value) was 0.858 (inactive); in assay [1] (setting [15]), 0.985 (inactive); in [1] (setting [12]) it was 1.15 and 1.49. Further, the cell count in [1] (setting [13]) is 9050; in [1] (setting [14]), 9180 and 10500. The z-score in assay [4] (setting [16]) was 0.109 (inactive) and -0.281 (inactive); in assay [4] (setting [17]) it was -0.102 and -1.1; in assay [5], 0.92 (inactive).
For the compound `CCCCCCC(C)(C)c1cc(OC)c2c(c1)OC(C)(C)[C@@H]1CC=C(C)C[C@@H]21`, the fold change was 1.09 (inactive) in [1] (stronger effect = lower value) and 0.441 in assay [1] (setting [12]). The cell count in assay [1] (setting [13]) stood at 6970; in [1] (setting [14]), 6400.
Turning to `CCCC[C@H]1C(=O)O[C@H](C)[C@H](NC(=O)c2cccc(NC=O)c2OC)C(=O)O[C@@H](C)[C@@H]1OC(=O)CC(C)C`, the fold change in assay [1] (stronger effect = lower value) is 1.28 (inactive); in assay [1] (setting [12]) it was 0.897. Moreover, the cell count in assay [1] (setting [13]) is 869; in assay [1] (setting [14]) it was 680. In [6], the fold fluorescence is 6.91 [at 93.5 µM] (inactive).
As for `CCCCC/C=C\C/C=C\C/C=C\C/C=C\CCCC(=O)N[C@@H](C)CO`, the fold change in assay [1] (setting [15]) is 1.04 (inactive); in assay [1] (setting [12]), 0.734. Moreover, the cell count in assay [1] (setting [13]) was 6190; in assay [1] (setting [14]), 5940. Also, in assay [6], the fold fluorescence was 6.15 (inactive).
With `CO/C1=C\C(C)=C\[C@@H](C)[C@@H](O)[C@@H](C)C/C(C)=C/C=C/[C@H](OC)[C@@H]([C@@H](C)[C@@H](O)[C@H](C)[C@@]2(O)C[C@@H](O)[C@H](C)[C@@H](C(C)C)O2)OC1=O`, the figures for the fold change in assay [1] (setting [15]) and in [1] (setting [12]) were 1.05 (inactive) and 1.29, respectively. The cell count in [1] (setting [13]) is 2990; in assay [1] (setting [14]), 2860. Besides, the fold fluorescence in assay [6] is 11.4 [at 8 µM] (inactive).
For the compound `Clc1ccc(C2CC3CCC2N3)cn1` (stereo not given), the fold change in [1] (stronger effect = lower value) is 0.945 (inactive); in assay [1] (setting [12]) it was 1.19. The cell count in [1] (setting [13]) stood at 6010; in [1] (setting [14]) it was 6360. For the same compound, the fold fluorescence in assay [6] was 4.32 [at 239.6 µM] (inactive).
On to `CCCCC/C=C\C/C=C\C/C=C\C/C=C\CCCC(=O)OCCN`, for which the fold change in [1] (setting [15]) was 0.993 (inactive); in assay [1] (setting [12]), 0.893. Moreover, the cell count was 5780 in [1] (setting [13]) and 5820 in assay [1] (setting [14]).
For `CCCCCCCC/C=C\CCCCCCCC(=O)N[C@H](C)CO` the same measures were 0.925 (inactive), 1.87, 5120 and 5540.
`CCCCC/C=C\C/C=C\C/C=C\C/C=C\CCCC(=O)NCCOP(=O)(O)O`: the fold change is 0.994 (inactive) in assay [1] (setting [15]) and 0.95 in assay [1] (setting [12]). The cell count amounted to 5850 in [1] (setting [13]) and 5880 in assay [1] (setting [14]).
With `C=C(C)[C@H]1O[C@H]2CC[C@@]3(C)[C@@](O)(CC[C@H]4[C@@H]5OC(C)(C)[C@H]6C[C@@H]7C(=C)Cc8c(Cl)cc9[nH]c(c5c9c8[C@@]76O)[C@@]43C)[C@]23O[C@@H]3[C@H]1O`, the results for the fold change in assay [1] (stronger effect = lower value) and in assay [1] (setting [12]) were 1.28 (inactive) and 1.48, respectively. The figures for the cell count in [1] (setting [13]) and in [1] (setting [14]) were 1060 and 826, respectively.
For `CCCCC/C=C\C/C=C\C/C=C\C/C=C\CCCC(=O)Nc1ccc([N+](=O)[O-])cc1`, the figures for the fold change in [1] (setting [15]) and in [1] (setting [12]) were 1.04 (inactive) and 1.21, respectively. The results for the cell count in [1] (setting [13]) and in assay [1] (setting [14]) were 5860 and 5630, respectively.
As for `COc1ccc2c(c1)C13CCCCC1C(C2)N(C)CC3` (stereo not given), the period change in assay [7] is 0 h (inactive). Further, in assay [8], the inhibition – broadly, the drop in the measured response relative to a control, in per cent – was -1% (inactive). Also, the fluorescence ratio (interference) in [9] is 1.1 (inactive). The fold change in [1] (stronger effect = lower value) was 1.04 (inactive); in assay [1] (setting [12]) it was 1.15. Moreover, the results for the cell count in [1] (setting [13]) and in assay [1] (setting [14]) were 10100 and 9710, respectively. Moreover, in [10], the compound was called inactive. In [5], the z-score was -0.635 (inactive).
Turning to `CCCCC/C=C\C=C\[C@H](CCCCCCCC(=O)O)OO`, in [11], the survival was 87.6 (inactive). Besides, the fold change in assay [1] (stronger effect = lower value) was 0.93 (inactive); in assay [1] (setting [12]) it was 1.23. The cell count in assay [1] (setting [13]) is 5880; in assay [1] (setting [14]), 6320. Besides, the fold fluorescence in assay [6] was 5.11 [at 1 µM] (inactive).
Take `CN1CCC[C@@H]1Cc1c[nH]c2ccc(Nc3ncccc3[N+](=O)[O-])cc12`: the results for the fold change in assay [1] (stronger effect = lower value) and in assay [1] (setting [12]) were 1.01 (inactive) and 1.84, respectively. The cell count in assay [1] (setting [13]) stood at 7590; in assay [1] (setting [14]), 7510. Further, in [10], the compound was called inactive. In assay [5], the z-score is -0.89 (inactive).
Consider `NC1CC1c1ccccc1` (stereo not given), for which the period change in [7] was 0.03 h (inactive). In addition, in [8], the inhibition was -1% (inactive). Also, the fluorescence ratio (interference) in assay [9] was 1 (inactive). The fold change in assay [1] (stronger effect = lower value) was 0.977 (inactive) and 0.888 (inactive); in assay [1] (setting [12]), 1.3 and 1.48. Besides, the cell count in assay [1] (setting [13]) was 10200 and 8220; in assay [1] (setting [14]) it was 10400 and 9270. The result in [10] was inactive. Moreover, the z-score in [4] (setting [16]) is -0.158 (inactive); in [4] (setting [17]), -0.299; in [5] it was 0.355 (inactive).
On to `NC(CCP(=O)(O)O)C(=O)O` (stereo not given), for which the period change in assay [7] is 0.135 h (inactive). Further, the inhibition in [8] was -3% (inactive). In addition, in assay [9], the fluorescence ratio (interference) was 1 (inactive). Further, the fold change in assay [1] (stronger effect = lower value) is 1.04 (inactive); in assay [1] (setting [12]), 2.08. Further, the cell count in assay [1] (setting [13]) was determined as 10400; in assay [1] (setting [14]), 9940. In addition, in assay [10], the result was inactive. Also, the z-score in assay [5] was 0.32 (inactive).
Turning to `O=C1CC[C@@]2(O)C3Cc4ccc(O)c5c4C2(CCN3CC2CC2)[C@H]1O5` (stereo not given in full), the period change in assay [7] is -0.05 h (inactive). Further, the inhibition in assay [8] is -6% (inactive). The fluorescence ratio (interference) in [9] was 1 (inactive). Also, the fold change was 1.1 (inactive) in [1] (stronger effect = lower value) and 1.19 in assay [1] (setting [12]). Also, the results for the cell count in assay [1] (setting [13]) and in assay [1] (setting [14]) were 11300 and 10300, respectively. Moreover, the compound was called inactive in [10]. In assay [5], the z-score is 0.445 (inactive).
For `N#CC(C#N)=Cc1ccc(O)cc1`, the survival in [11] is 59.8 (inactive). The fold change is 1.08 (inactive) in assay [1] (stronger effect = lower value) and 1.22 in [1] (setting [12]). Besides, the figures for the cell count in assay [1] (setting [13]) and in assay [1] (setting [14]) were 5450 and 5070, respectively. Further, the fold fluorescence in [6] is 5.71 [at 293.8 µM] (inactive).
For `CCCCCCCCCCCCCC(=O)O[C@@H]1[C@@H](C)[C@@]2(O)[C@@H](C=C(CO)C[C@@]3(O)C(=O)C(C)=C[C@@H]23)C2C(C)(C)[C@@]21OC(C)=O` (stereo not given in full), the period change in assay [7] was -1.74 h (active). For the same compound, the inhibition in [8] is -2% (inactive). Moreover, in assay [9], the fluorescence ratio (interference) is 1 (inactive). Further, the fold change in assay [1] (setting [15]) was 0.676 (active); in assay [1] (setting [12]), 1.62. Besides, the cell count in assay [1] (setting [13]) is 418; in [1] (setting [14]), 618. Besides, the compound was classed as inactive in assay [10]. For the same compound, the z-score in assay [5] is -1.38 (inactive).
As for `CCCCC/C=C\C/C=C\C/C=C\C/C=C\CCCCCC(=O)NCCO`, in [11], the survival was 86.3 (inactive). Also, the fold change in assay [1] (stronger effect = lower value) was 1.02 (inactive) and 1.04 (inactive); in assay [1] (setting [12]), 1.64 and 1.22. Further, the cell count in [1] (setting [13]) is 5810 and 5940; in assay [1] (setting [14]), 5700 and 5690. Also, in [6], the fold fluorescence was 5.48 (inactive).
